# Measured values: PubChem BioAssay (NCATS)
# Values joined by “and” are separate entries in the source; they are usually repeats but may differ in a detail not shown here. Equal values may be shown once. Results filed as inconclusive are left out. Entries that show only a call come without a potency. A structure can be active in one record and inactive in another. Active and inactive are the calls of the source. Unless noted, calls come from the whole dose curve; as a rule, active = well fitted curve in the direction sought with a large enough effect in the repeat runs; inconclusive = weak or mixed curves; inactive = no such curve, though single readings can be large; an effect the other way counts as inactive or inconclusive.
# Columns and labels:
# [1] = Primary qHTS for small molecule stabilizers of the endoplasmic reticulum resident proteome: Secreted ER Calcium Modulated Protein (SERCaMP) assay (AID 1508630; active = well fitted curve in the direction sought with a large enough effect; an effect the other way counts as inactive or inconclusive)
# Procedure, shortened: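 GLuc-SERCaMP-expressing SH-SY5Y cells, pretreated 16 h with compound, are challenged with thapsigargin to empty ER calcium stores; after 4 h, coelenterazine is added directly to the medium and luminescence is imaged.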
# [2] = A High-Content qHTS Against Drug Library for the Identification of Small Molecules that Inhibit DYT1 Early Onset Primary Dystonia-Associated Cell Pathology (AID 1645839; calls by dose curve)
# Procedure, shortened: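 Readout: %pathology, the punctate EGFP-TorsinA distribution from imaging, as the primary channel and cell count as the toxicity counterscreen. HEK293 Flp-In cells expressing delE TorsinA were induced with tetracycline and treated with compound for 48 h.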
# [3] = molecular target: Cytochrome P450 2D6 (Homo sapiens) (UniProt P10635); test: Cytochrome P450 family 2 subfamily D member 6 (CYP2D6) small molecule antagonists: luciferase biochemical (cell-free) qHTS assay (AID 1645840); note: nearly all actives have a fitted effect of over 55% in size; note: potency is the fitted concentration of half-maximal effect
# Procedure, shortened: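 P450-Glo luminescent screen: recombinant CYP2D6 enzyme–proluciferin substrate mix preincubated with compound 10 min at room temperature, then NADPH regeneration added for 1 h at room temperature. Detection reagent added for 20 min; luciferin light read as relative luminescence units.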
# [4] = molecular target: Cytochrome P450 2C9 (Homo sapiens) (UniProt P11712); test: Cytochrome P450 family 2 subfamily C member 9 (CYP2C9) small molecule antagonists: luciferase biochemical (cell-free) qHTS assay (AID 1645842); note: nearly all actives have a fitted effect of over 55% in size; note: potency is the fitted concentration of half-maximal effect
# Procedure, shortened: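 Luminescence, after 20 min with luciferin detection reagent, reflected CYP2C9 turnover during a 1 h NADPH-driven reaction at 37C. Enzyme-substrate mix contained 0.4% bovine serum albumin and was preincubated with compound 10 min at room temperature.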
# [5] = molecular target: Cytochrome P450 3A4 (Homo sapiens) (UniProt P08684); test: Cytochrome P450 family 3 subfamily A member 4 (CYP3A4) small molecule antagonists: luciferase qHTS assay (AID 1645841); note: nearly all actives have a fitted effect of over 45% in size
# Procedure, shortened: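 P450-Glo CYP3A4 enzyme with proluciferin substrate was preincubated with DMSO-dissolved compounds for 10 min at room temperature. NADPH regeneration solution started a 1 h reaction. Detection reagent stopped it, and luminescence was read after 20 min.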
# [6] = Cytotoxicity counterscreen for inhibitors of SARS-CoV-2 cell entry (AID 1645845; calls by dose curve; note: nearly all actives have a fitted effect of over 50% in size)
# Procedure, shortened: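 Expi293F/hACE2 cells seeded overnight; cpd pin-transferred in DMSO, 1 h preincubation, + media, 48 h 37 C 5% CO2; ATPLite 1step luminescence; normalized to cells and no cells.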
# [7] = Primary qHTS to identify inhibitors of SARS-CoV-2 cell entry (AID 1645846; calls by dose curve; note: nearly all actives have a fitted effect of over 45% in size); conditions: activity change, negative = inhibition: at 57.1 µM (top of the series) unless noted
# Procedure, shortened: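 HEK293-ACE2 (Expi293F, stable hACE2), 1500 cells/well, o/n 37C; cpd 23 nL pin, 1 h; MLV-PP w/ SARS-CoV-2-S (Wuhan-Hu-1, Δ19 C-term); 48 h 37C; Bright-Glo luminescence; normalized vs S-PP and bald PP.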
# [8] = molecular target: Papain (Carica papaya) (UniProt P00784); test: Primary qHTS assay for inhibitors of the protease papain (AID 1645873; active = well fitted curve in the direction sought with a large enough effect; an effect the other way counts as inactive or inconclusive;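 note: papain turnover of Z-FR-AMC read as the AMC fluorescence gain over 10 min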)
# [9] = Cell Viability qHTS for small molecule stabilizers of the endoplasmic reticulum resident proteome (AID 1508629; active = well fitted curve in the direction sought with a large enough effect; an effect the other way counts as inactive or inconclusive;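 note: human SH-SY5Y neuroblastoma cells carrying the GLuc-SERCaMP reporter; compound exposure about 46 h in total before the viability read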); conditions: cell viability counter-screen, 100 nM thapsigargin for final 4 h
# [10] = Confirmatory qHTS to identify inhibitors of SARS-CoV-2 cell entry (AID 1645844; calls by dose curve; note: potency is the fitted concentration of half-maximal effect; nearly all actives have a fitted effect of over 45% in size)
# Procedure, shortened: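 HEK293-ACE2 cells (Expi293F stably expressing human ACE2) were pretreated with compounds for 1 hr at 37C, then infected with MLV-based particles carrying Wuhan-Hu-1 spike (C-terminal 19-aa truncation). Luciferase luminescence read after 48 hr; normalized to spike PP (100%) and bald PP (0%).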
# Sequence of Cytochrome P450 3A4 (Homo sapiens) (P08684 whole entry, looked up): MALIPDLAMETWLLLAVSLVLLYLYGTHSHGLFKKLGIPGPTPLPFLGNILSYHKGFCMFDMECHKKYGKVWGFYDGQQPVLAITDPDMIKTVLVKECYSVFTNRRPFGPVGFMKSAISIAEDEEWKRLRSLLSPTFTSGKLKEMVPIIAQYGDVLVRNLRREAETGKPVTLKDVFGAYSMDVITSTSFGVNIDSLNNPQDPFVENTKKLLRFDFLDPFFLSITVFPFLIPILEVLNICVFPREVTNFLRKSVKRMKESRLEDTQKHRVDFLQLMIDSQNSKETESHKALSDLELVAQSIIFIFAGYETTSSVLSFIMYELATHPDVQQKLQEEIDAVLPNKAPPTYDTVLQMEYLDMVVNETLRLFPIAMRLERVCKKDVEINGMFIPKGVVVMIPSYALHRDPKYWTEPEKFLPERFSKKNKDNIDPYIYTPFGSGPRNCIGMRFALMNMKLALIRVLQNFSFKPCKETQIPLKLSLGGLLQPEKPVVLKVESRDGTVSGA
# Sequence of Cytochrome P450 2C9 (Homo sapiens) (P11712 whole entry, looked up): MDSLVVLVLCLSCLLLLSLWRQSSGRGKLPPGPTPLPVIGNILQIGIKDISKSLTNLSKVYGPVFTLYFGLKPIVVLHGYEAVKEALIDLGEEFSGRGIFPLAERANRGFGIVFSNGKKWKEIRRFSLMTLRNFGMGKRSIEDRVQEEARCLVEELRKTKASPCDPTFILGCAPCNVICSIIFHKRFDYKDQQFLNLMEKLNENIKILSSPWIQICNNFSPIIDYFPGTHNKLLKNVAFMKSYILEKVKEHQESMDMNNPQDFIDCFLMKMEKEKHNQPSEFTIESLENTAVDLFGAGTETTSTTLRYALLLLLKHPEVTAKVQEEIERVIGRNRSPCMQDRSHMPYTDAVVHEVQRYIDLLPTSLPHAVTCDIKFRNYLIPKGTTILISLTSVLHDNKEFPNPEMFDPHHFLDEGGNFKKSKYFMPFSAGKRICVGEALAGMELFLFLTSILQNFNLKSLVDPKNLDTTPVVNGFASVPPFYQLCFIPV
# Sequence of Cytochrome P450 2D6 (Homo sapiens) (P10635 whole entry, looked up): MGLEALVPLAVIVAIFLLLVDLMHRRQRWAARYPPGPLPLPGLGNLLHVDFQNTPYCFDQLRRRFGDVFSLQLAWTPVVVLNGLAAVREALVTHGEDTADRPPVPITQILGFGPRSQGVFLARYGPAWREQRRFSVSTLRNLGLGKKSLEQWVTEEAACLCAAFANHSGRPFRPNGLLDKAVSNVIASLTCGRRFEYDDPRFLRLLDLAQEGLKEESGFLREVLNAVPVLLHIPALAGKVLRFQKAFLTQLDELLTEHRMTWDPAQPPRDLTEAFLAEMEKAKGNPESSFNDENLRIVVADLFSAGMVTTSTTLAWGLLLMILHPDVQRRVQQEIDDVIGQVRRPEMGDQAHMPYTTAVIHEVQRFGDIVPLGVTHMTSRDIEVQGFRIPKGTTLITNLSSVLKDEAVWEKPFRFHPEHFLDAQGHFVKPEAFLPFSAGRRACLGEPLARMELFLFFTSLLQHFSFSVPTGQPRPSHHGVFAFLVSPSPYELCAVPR
# Sequence of Papain (Carica papaya) (P00784 whole entry, looked up): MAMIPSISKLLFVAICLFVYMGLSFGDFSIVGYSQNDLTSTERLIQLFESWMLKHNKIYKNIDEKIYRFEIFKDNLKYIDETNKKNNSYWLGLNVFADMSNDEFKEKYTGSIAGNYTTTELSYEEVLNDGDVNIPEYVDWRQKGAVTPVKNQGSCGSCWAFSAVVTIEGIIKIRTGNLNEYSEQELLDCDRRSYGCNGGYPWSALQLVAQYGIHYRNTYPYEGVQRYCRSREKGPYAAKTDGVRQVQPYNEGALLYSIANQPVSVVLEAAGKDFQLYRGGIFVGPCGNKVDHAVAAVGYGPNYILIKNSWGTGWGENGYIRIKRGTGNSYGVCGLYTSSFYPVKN
compound,measurement,setting,value
CC(Cc1ccccc1)N(C)Cc1ccco1 (stereo not drawn),Potency,[1],inactive
same,outcome,[2],inactive
same,Potency,[3],2.45 µM (active)
same,Potency,[4],inactive
CC(C)=CC1C(C(=O)OCN2C(=O)C3=C(CCCC3)C2=O)C1(C)C (stereo not drawn),Potency,[1],inactive
same,outcome,[2],inactive
same,Potency,[3],6.92 µM (active)
same,Potency,[4],8.71 µM (active)
CCN[C@H](C)Cc1cccc(C(F)(F)F)c1,Potency,[1],inactive
same,outcome,[2],inactive
same,Potency,[3],3.16 µM (active)
same,Potency,[4],inactive
O=P1(N(CCCl)CCCl)NCCCO1 (stereo not drawn),Potency,[1],inactive
same,outcome,[2],inactive
same,Potency,[3],inactive
same,Potency,[5],inactive
same,Potency,[4],inactive
same,Potency,[6],inactive
same,Potency,[7],inactive
same,outcome,[8],inactive
NNc1ccccc1,max response,[9],-1.1% (inactive)
same,Potency,[4],inactive
C[C@@H]1CC2=CC(=O)CC[C@@H]2[C@H]2CC[C@@]3(C)[C@@H](CC[C@]3(C)O)[C@@H]21,Potency,[1],inactive
same,outcome,[2],inactive
same,Potency,[3],inactive
same,Potency,[4],inactive
same,Potency,[6],inactive
C[C@]12Cc3cn[nH]c3C[C@@H]1CC[C@@H]1[C@@H]2CC[C@@]2(C)[C@H]1CC[C@]2(C)O,Potency,[1],inactive
same,outcome,[2],inactive
same,Potency,[3],1.95 µM (active)
same,Potency,[4],0.692 µM (active)
same,Potency,[6],inactive
same,"activity change, negative = inhibition",[7],-13.6%
CN1CCC(O)(c2ccc(F)cc2)C(C(=O)c2ccc(F)cc2)C1 (stereo not drawn),Potency,[1],inactive
same,outcome,[2],inactive
same,Potency,[3],24.5 µM (active)
same,Potency,[4],inactive
C[N+]1(CCF)[C@@H]2CC[C@H]1CC(OC(=O)C(O)(c1ccccc1)c1ccccc1)C2 (stereo partly drawn),Potency,[1],inactive
same,outcome,[2],inactive
same,Potency,[3],15.5 µM (active)
same,Potency,[4],inactive
same,Potency,[6],inactive
CCN[C@@H](C)Cc1cccc(C(F)(F)F)c1,Potency,[1],inactive
same,outcome,[2],inactive
same,Potency,[3],2.75 µM (active)
same,Potency,[4],inactive
NC1=NC(=O)C(c2ccccc2)O1 (stereo not drawn),Potency,[1],inactive
same,outcome,[2],inactive
same,Potency,[3],inactive
same,Potency,[4],inactive
COc1cccc([C@@]2(O)CCCC[C@@H]2CN(C)C)c1,Potency,[1],inactive
same,outcome,[2],inactive
same,Potency,[3],inactive
same,Potency,[5],inactive
same,Potency,[4],inactive
C#C[C@]1(O)CC[C@H]2[C@@H]3CCC4=CC(=O)CC[C@]4(C)[C@H]3CC[C@@]21C,Potency,[1],inactive
same,outcome,[2],inactive
same,Potency,[3],inactive
same,Potency,[4],inactive
C=CCN1C[C@H](C)N([C@H](c2ccc(C(=O)N(CC)CC)cc2)c2cccc(OC)c2)C[C@H]1C,Potency,[1],inactive
same,outcome,[2],inactive
same,Potency,[3],2.45 µM (active)
same,Potency,[4],inactive
O=C1CN=C(c2ccccc2)c2cc([N+](=O)[O-])ccc2N1,Potency,[1],inactive
same,outcome,[2],inactive
same,Potency,[3],inactive
O=C(O)CCCc1ccc(N(CCCl)CCCl)cc1,Potency,[1],inactive
same,outcome,[2],inactive
same,Potency,[3],inactive
same,Potency,[4],inactive
same,Potency,[6],inactive
C[C@]12CCC(=O)C=C1CC[C@@H]1[C@H]3CC[C@](C)(O)[C@@]3(C)CC[C@@H]12,Potency,[1],inactive
same,outcome,[2],inactive
same,Potency,[3],43.5 µM (active)
same,Potency,[4],42.6 µM (active)
CCC1(c2ccccc2)C(=O)N(COC)C(=O)N(COC)C1=O,Potency,[1],inactive
same,outcome,[2],inactive
same,Potency,[3],inactive
same,Potency,[4],inactive
COc1cccc2c1C(=O)c1c(O)c3c(c(O)c1C2=O)C[C@@](O)(C(=O)CO)CC3OC1CC(N2CCOC(OC)C2)C(O)C(C)O1 (stereo partly drawn),Potency,[1],inactive
same,outcome,[2],inactive
same,Potency,[3],inactive
same,Potency,[4],3.47 µM (active)
same,Potency,[10],0.0482 µM (active)
CCOC(=O)CC(SP(=S)(OC)OC)C(=O)OCC (stereo not drawn),Potency,[1],inactive
same,outcome,[2],inactive
same,Potency,[3],39.9 µM (active) and inactive
same,Potency,[4],1.3 µM (active) and 1.74 µM (active)
same,Potency,[6],inactive
same,"activity change, negative = inhibition",[7],2.11%
C[C@]12CCC(=O)C=C1CC[C@@H]1[C@@H]2CC[C@@]2(C)[C@H]1CC[C@]2(C)O,Potency,[1],inactive
same,outcome,[2],inactive
same,Potency,[3],inactive
same,Potency,[4],inactive
CC1(C)C(C=C(Cl)Cl)C1C(=O)OC(C#N)c1cccc(Oc2ccccc2)c1 (stereo not drawn),Potency,[1],inactive
same,outcome,[2],inactive
same,Potency,[3],inactive
CCCCCCC(=O)CCCCCC/C=C/C[C@@H](O)[C@H](O)[C@@](N)(CO)C(=O)O,Potency,[1],inactive
same,outcome,[2],inactive
same,Potency,[3],inactive
same,Potency,[4],inactive
CCCCC/C=C\C/C=C\C/C=C\C/C=C\CCCC(=O)NCC(=O)O,Potency,[1],inactive
Nc1nc(N)nc(NC2CC2)n1,Potency,[1],inactive
same,outcome,[2],inactive
same,Potency,[3],inactive
same,Potency,[5],inactive
same,Potency,[4],inactive
O=C(N/N=C/c1ccc([N+](=O)[O-])o1)c1cc([N+](=O)[O-])cc([N+](=O)[O-])c1O,Potency,[1],inactive
same,outcome,[2],inactive
same,Potency,[3],0.617 µM (active)
same,Potency,[4],inactive
O=C1c2ccccc2C(=O)C1C(=O)C(c1ccccc1)c1ccccc1,Potency,[1],inactive
same,outcome,[2],inactive
same,Potency,[3],19.2 µM (active)
same,Potency,[4],0.384 µM (active)
C[C@]12CCC(=O)C=C1CC[C@@H]1[C@@H]2CC[C@]2(C)C(=O)CC[C@@H]12,Potency,[1],inactive
same,outcome,[2],inactive
same,Potency,[3],inactive
same,Potency,[5],inactive
same,Potency,[4],inactive
same,Potency,[6],inactive
COc1c2c(cc3c1OCO3)CCN(C)C2,max response,[9],7.99% (inactive)
same,outcome,[2],inactive
same,Potency,[3],2.45 µM (active)
same,Potency,[4],inactive
same,Potency,[6],inactive
same,"activity change, negative = inhibition",[7],-9.9%
CCC(C)(C)c1ccc(O)cc1,Potency,[1],inactive
same,outcome,[2],inactive
same,Potency,[3],inactive
ClCCN1CCCC1,Potency,[1],inactive
same,outcome,[2],inactive
same,Potency,[3],inactive
same,Potency,[4],inactive
CCN(CCO)CCn1c(Cc2ccccc2)nc2c1c(=O)n(C)c(=O)n2C,Potency,[1],inactive
same,outcome,[2],inactive
same,Potency,[3],inactive
same,Potency,[4],inactive
CCN(CC)C(=O)[C@@H]1C=C2c3cccc4[nH]cc(c34)C[C@H]2N(C)C1,Potency,[1],inactive
CCc1cc2c(s1)-n1c(C)nnc1CN=C2c1ccccc1Cl,Potency,[1],inactive
same,outcome,[2],inactive
same,Potency,[3],inactive
same,Potency,[4],inactive
same,Potency,[6],inactive
CCC(C)C(C)(COC(N)=O)COC(N)=O (stereo not drawn),Potency,[1],inactive
same,outcome,[2],inactive
same,Potency,[3],inactive
same,Potency,[4],inactive
same,Potency,[6],inactive
same,"activity change, negative = inhibition",[7],-15.3%
CCCOC(=O)c1cncn1C(C)c1ccccc1 (stereo not drawn),Potency,[1],inactive
same,outcome,[2],inactive
same,Potency,[3],inactive
same,Potency,[4],13.8 µM (active)
COC(=O)C(Cl)C(=O)OC,Potency,[1],inactive
same,outcome,[2],inactive
same,Potency,[3],inactive
same,Potency,[4],inactive
